Data: paper PMC5540273 (PLoS ONE, 2017)

Tests used:
Conditions in all cases: concentration: 1 μM, replicates: in singlicate; n = 1
MTOR = test system: MTOR
MUSK = test system: MUSK
MYLK2 = test system: MYLK2
MYLK4 = test system: MYLK4
MYLK = test system: MYLK
MYO3A = test system: MYO3A
MYO3B = test system: MYO3B
NDR1 = test system: T1, NDR1
T1 construct: gene STK38

NDR2 = test system: NDR2
NEK10 = test system: NEK10
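Further: KINOMEscan kinase panel screen.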

SMILES	%Inh (MTOR) [%]	%Inh (MUSK) [%]	%Inh (MYLK2) [%]	%Inh (MYLK4) [%]	%Inh (MYLK) [%]	%Inh (MYO3A) [%]	%Inh (MYO3B) [%]	%Inh (NDR1) [%]	%Inh (NDR2) [%]	%Inh (NEK10) [%]
COc1cccc(NC(=O)NC2CCN(c3ccnc(Nc4cc(OC)c(OC)c(OC)c4)n3)C2)c1 (stereo not shown) [GSK1379763]	7	5	0	0	17	12	0	0	0	15
CCS(=O)(=O)c1ccc(OC)c(Nc2nccc(-c3c(-c4cccc(NC(=O)c5c(F)cccc5F)c4)nn4ncccc34)n2)c1 [GSK326180]	15	11	9	2	17	30	6	0	0	21
COc1ccc(Nc2nccc(NCCNC(=O)c3cc4ccccc4s3)n2)cc1 [GSK1379896]	0	8	0	6	18	5	0	9	0	0
CN1CCN(Cc2cccc(-c3ccc4c(Nc5ccc(Oc6ccccc6)cc5)ccnc4c3)c2)CC1 [GW578342]	15	17	0	0	13	28	0	14	25	0
Cc1ccc(C(=O)N2CC[C@@H](O)C2)cc1-n1c(C)cc(OCc2ccc(F)cc2F)c(Br)c1=O	45	9	0	0	0	0	0	26	0	0
COc1cccc(-c2ccc3c(NC(=O)C4CC4)n[nH]c3n2)c1 [SB-710903]	20	0	78	6	11	45	0	10	16	20
O=C(O)C(F)(F)F.O=C(O)C(F)(F)F.O=c1[nH]ccc2nc(N[C@@H]3CCCNC3)nc(Nc3ccc(S(=O)(=O)N4CCOCC4)cc3)c12 [GSK2177277]	9	98.2	33	91.3	96.9	52	0	97.4	74	93.6
Cn1cc(-c2ccc3c(c2)CCN3C(=O)Cc2cccc(Cl)c2)c2c(N)ncnc21 [GSK2606590]	0	29	71	0	8	43	21	0	0	18
COc1cc(Nc2nccc(N3CCC(NC(=O)c4cc5ccccc5s4)C3)n2)cc(OC)c1OC (stereo not shown) [GSK1379760]	34	1	13	3	0	17	0	12	0	18
O=C(Nc1cccc(-c2nn3ccccc3c2-c2ccnc(Nc3cccc(F)c3)n2)c1)c1c(F)ccc(F)c1Cl [GSK357952]	0	11	10	0	5	0	0	41	0	44
O=C(Nc1cccc(Oc2ccc3nc(NC(=O)C4CC4)cn3n2)c1)c1ccccc1C(F)(F)F	15	11	0	0	10	0	0	26	0	0
COc1cccc(C2=C(Nc3ccc(Cl)c(C(=O)O)c3)C(=O)NC2=O)c1 [SB-390769]	18	17	21	60	100	20	0	100	0	73
O=c1[nH]cc(-c2ccc(N3CCOCC3)cc2)c2sc(-c3cn[nH]c3)cc12 [GSK2276055]	8	0	3	48	18	53	0	30	29	0
COc1ccc(CNC(=O)NC2CCN(c3ccnc(Nc4ccc(F)cc4)n3)CC2)cc1 [GSK1379788]	18	0	0	5	5	40	0	7	16	3
COc1cc(Nc2nccc(-c3c(-c4cccc(NC(=O)c5c(F)cccc5F)c4)nn4ccccc34)n2)cc(OC)c1OC [GSK323521]	33	23	91.6	5	8	26	100	22	0	10
Cl.Cl.NCC(C(=O)Nc1cc(Br)c(-c2ccnc3[nH]ccc23)s1)c1ccccc1 (stereo not shown) [GSK1269851]	26	1	56	99.8	37	0	0	70	13	12
Cl.c1ccc(-c2ccc3c(Nc4ccc5[nH]ncc5c4)ccnc3c2)nc1 [GW440137]	7	7	5	11	26	36	0	8	10	1
CCn1c(-c2nonc2N)nc2c(C#CC(C)(C)O)nc(OC[C@H](N)c3ccccc3)cc21 [GSK943949]	20	0	0	0	12	0	0	34	2	34
CC(C)c1nc(-c2cccc(NS(=O)(=O)c3c(F)cccc3F)c2F)c(-c2ccnc(Nc3ccc(N4CCOCC4)nc3)n2)s1 [GSK2008607]	10	10	0	0	18	78	65	62	65	0
Clc1ccc(-c2nn3ncccc3c2-c2ccnc(Nc3ccc4c(c3)OCCO4)n2)cc1 [GW829116]	0	0	0	0	0	7	1	34	8	0
Cn1cc(-c2[nH]c3cc(NC(=O)[C@H](N)C4CCCCC4)cc4c3c2C=NNC4=O)cn1	17	12	47	98.7	24	5	0	93.1	75	54
Oc1cc(Nc2ccnc3cc(I)ccc23)ccc1F [GW552771]	11	5	0	1	17	0	0	0	0	9

SMILES	%Inh (MTOR) [%]	%Inh (MUSK) [%]	%Inh (MYLK2) [%]	%Inh (MYLK4) [%]	%Inh (MYLK) [%]	%Inh (MYO3A) [%]	%Inh (MYO3B) [%]	%Inh (NDR1) [%]	%Inh (NDR2) [%]	%Inh (NEK10) [%]
CC(C)(C)c1ccc2nccc(Nc3cccc(O)c3)c2c1 [GW856795]	0	0	0	0	20	6	5	0	0	0
NCCCC(NC(=O)c1cc(Br)c(-c2ccnc3[nH]ccc23)s1)c1ccccc1.O=C(O)C(F)(F)F.O=C(O)C(F)(F)F (stereo not shown) [GSK1287544]	3	8	30	99.6	23	0	0	95.7	86	20
C[C@@H](Oc1cc(-n2cnc3cc(-c4ccnc(NCCS(C)(=O)=O)c4)ccc32)sc1C(N)=O)c1ccccc1Cl [GSK907232]	2	30	53	2	10	13	0	0	0	0
O=C(NC1CCN(c2ccnc(Nc3ccc(F)cc3)n2)C1)c1cc2ccccc2s1 (stereo not shown) [GSK1379716]	25	21	4	5	36	36	0	8	0	19
CCCCc1nn2ncccc2c1-c1ccnc(Nc2ccc(N3CCN(C)CC3)cc2)n1 [GW684941]	16	98.2	41	26	4	0	0	18	0	65
Cl.Cl.NCC(NCc1ccc(-c2ccnc3[nH]ccc23)s1)c1ccccc1 (stereo not shown) [GSK1321565]	43	13	5	99.8	59	34	0	53	31	27
Cc1cccc(Nc2nc(N[C@H]3CCNC3)ncc2C(N)=O)c1.Cl [GSK2197149]	0	0	0	81	16	2	0	0	0	56
COc1cc(Nc2nccc(-c3c(-c4cccc(NC(=O)c5c(F)cccc5F)c4)nn4ncccc34)n2)cc(OC)c1OC [GSK327238]	8	25	10	7	9	38	40	20	0	15
CSc1cccc2c(-c3ccncn3)c(-c3ccc(F)cc3)nn12 [GW514786]	24	7	0	0	23	13	0	13	12	2
O=C(Nc1n[nH]c2nc(-c3ccc(O)cc3)ccc12)C1CC1 [SB-710363]	0	0	79	31	35	62	9	0	4	0
Cc1ccc(C)c(NC(=O)NC2CCN(c3ccnc(Nc4ccc(F)cc4)n3)C2)c1 (stereo not shown) [GSK1379720]	15	5	0	0	2	5	0	0	0	9
C[C@@H]1CC[C@@H](C(=O)Nc2ccccc2)CN1c1cc(-c2ccc3c(N)n[nH]c3c2)nc(N)n1 [GSK2286062]	0	0	0	5	15	33	0	13	0	7
CC(=O)N1CCN(c2ccc(Nc3nccc(-c4sc(C(C)C)nc4-c4cccc(NS(=O)(=O)c5cccc(Cl)c5)c4)n3)cn2)CC1 [GSK1660437]	3	14	0	0	7	12	49	14	0	0
Nc1ncnc2c1nc(-c1ccccc1)n2-c1ccccc1 [SKF-97293]	8	11	0	25	32	13	38	32	14	21
COC(=O)Nc1nc2ccc(Oc3ccc(NC(=O)Nc4cc(C(F)(F)F)ccc4F)cc3)cc2n1C.Cl [GW692089]	28	98.5	36	0	0	17	0	24	45	1
COc1cc(Nc2nccc(N3CCC(NC(=O)Nc4cccc(C(C)=O)c4)C3)n2)cc(OC)c1OC (stereo not shown) [GSK1379753]	0	18	7	1	17	6	0	8	0	20
COc1ccc(Nc2nccc(N3CCC(NC(=O)Nc4cccc(OC)c4)C3)n2)cc1 (stereo not shown) [GSK1379742]	10	8	14	0	2	0	0	0	0	0
Cc1occc1-c1ncc(OC[C@@H](N)Cc2c[nH]c3ccccc23)cc1-c1ccc2[nH]nc(C)c2c1.O=C(O)C(F)(F)F [GSK682037]	7	7	21	0	29	75	38	30	0	4
Nc1ncc(-c2ccc3nccc(-c4ccncc4)c3c2)cc1S(=O)(=O)N1CCOCC1 [GSK1627798]	99.3	0	0	0	20	0	0	6	0	16
CN1CCN(CCCNc2nccc(-c3c(-c4ccc(F)cc4)nn4cc(C(F)(F)F)ccc34)n2)CC1 [GW621581]	0	0	8	0	0	0	0	10	0	10
c1ccc(-c2cnc3nccnn23)cc1 [AH20685]	2	2	0	0	0	0	0	0	0	0
Cc1ccc(F)c(C(=O)Nc2cccc(-c3nn4ccccc4c3-c3ccnc(Nc4cccc(F)c4)n3)c2)c1F [GSK361061]	13	22	17	0	33	10	0	15	0	11

SMILES	%Inh (MTOR) [%]	%Inh (MUSK) [%]	%Inh (MYLK2) [%]	%Inh (MYLK4) [%]	%Inh (MYLK) [%]	%Inh (MYO3A) [%]	%Inh (MYO3B) [%]	%Inh (NDR1) [%]	%Inh (NDR2) [%]	%Inh (NEK10) [%]
c1ccc(Oc2ccc(Nc3ccnc4cc(-c5ccc(CNCCN6CCOCC6)o5)ccc34)cc2)nc1 [GW567145]	23	1	0	0	0	24	0	16	40	0
COc1ccc(-c2coc3ccc(-c4nnc(SCc5ccc(OC)c(C(F)(F)F)c5)o4)cc23)cc1	0	1	0	0	15	8	36	20	0	0
O=C(Nc1cccc(-c2nn3ncccc3c2-c2ccnc(Nc3ccccc3)n2)c1)c1c(F)cccc1F [GSK198271]	10	4	0	0	7	6	30	11	0	0
COC(=O)Nc1nc2cc(Oc3ccc(NC(=O)Nc4cc(C(F)(F)F)ccc4F)cn3)ccc2[nH]1.Cl.Cl [GW681170]	2	99.4	0	0	16	21	0	20	14	7
CCc1ccc(-c2ccc3c(c2)-c2c(cnn2C)S(=O)(=O)N3C)cc1	0	14	0	1	0	16	25	0	0	9
COCCOCCOc1cc2ncc3c4ccc(C#N)cc4[nH]c3c2cc1OC	0	6	54	72	33	10	0	60	0	0
Cl.NC(=O)c1cccc(Nc2nccc(Nc3ccc(Oc4c(Cl)cccc4Cl)c(Cl)c3)n2)c1 [GW659009]	0	5	0	0	0	0	0	17	0	0
Nc1ncc(-c2cccnc2)c2scc(-c3ccc4c(c3)CCN4C(=O)Cc3ccccc3)c12 [GSK683281]	0	39	32	11	33	17	6	29	0	14
CN(C)Cc1ccc(-c2ccc3c(Nc4ccc(Oc5ccccn5)cc4)ccnc3c2)o1 [GW567148]	8	0	0	0	4	0	0	6	0	13
CNC(=O)c1ccccc1Nc1nc(Nc2ccc(N3CCOCC3)cc2)ncc1Cl.Cl [GSK1576028]	8	74	74	99.9	94	48	0	97.9	91.3	24
Nc1n[nH]c2cnc(-c3ccccc3)cc12 [SB-642124]	14	99.9	6	69	3	8	0	20	0	47
COc1cc2c(cc1OCCN1CCNCC1)ncc1c3ccc(C#N)cc3[nH]c21	19	0	68	70	47	0	0	3	0	20
Cl.c1ccc(-c2ccc3c(Nc4ccc5[nH]ccc5c4)ccnc3c2)nc1 [GW440138]	4	0	0	0	13	23	0	0	27	1
COc1cc(Nc2ncc3c(C)nc(-c4cc5ccccc5[nH]4)n3n2)cc(OC)c1OC [GW869516]	14	47	0	39	0	0	0	10	0	0
Cn1cc(-c2ccc3c(c2)CCN3C(=O)Cc2cccc(F)c2)c2c(N)ncnc21 [GSK2603358]	16	5	83	0	18	51	5	0	7	22
O=C(Nc1n[nH]c2cc(-c3ccoc3)ccc12)C1CC1 [SB-738481]	0	0	89	19	29	0	0	6	0	0
CC(=O)Nc1nc2cnc(Nc3cc(NC(=O)c4cccc(C5(C#N)CC5)c4Cl)ccc3C)nc2s1	4	12	0	0	0	0	0	0	0	1
Cc1cccc(NC(=O)Nc2ccc(Oc3ncnc4ccn(C)c34)cc2)c1	26	17	0	0	0	0	5	30	0	0
CN(C)S(=O)(=O)c1cc(-c2ccc3nccc(-c4cccc(S(N)(=O)=O)c4)c3c2)cnc1N [GSK1669921]	100	16	0	11	35	0	1	17	0	9
Cl.Cl.NCC(NC(=O)c1cc(-c2ccccc2)c(-c2ccnc3[nH]ccc23)s1)c1ccccc1 (stereo not shown) [GSK1321561]	0	13	17	94.9	26	14	0	24	16	25
